Compound activity deposited in PubChem by National Center for Advancing Translational Sciences (NCATS).
Most compounds without a hit are left out; they make up all but 7.3% or so of the library.
Rab9 prom act: qHTS Assay for Rab9 Promoter Activators. 2.8% of 320,000 active. Huh7 Rab9 promoter-luciferase reporter, luminescence, 24 h. Potency, µM (top dose mostly 9.22 µM), usual class: activators; note: nearly all actives have a fitted effect of over 60% in size
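Using Huh7 cells stably transfected with Rab9 promoter–luciferase, compounds were incubated 24 h at 37 °C, 5% CO2; luciferase luminescence was read 10 min after reagent addition.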
FLuc modulator: qHTS profiling assay for firefly luciferase inhibitor/activator using purifed enzyme and Km concentrations of substrates (counterscreen for miR-21 project); purified FLuc, Km substrates, luminescence inhibition; 6.9% of 360,000 active; Potency, µM (series often up to 57.5 µM), usual class: inhibitors; note: nearly all actives have a fitted effect of over 55% in size
Target sequence (P08659 whole entry, looked up): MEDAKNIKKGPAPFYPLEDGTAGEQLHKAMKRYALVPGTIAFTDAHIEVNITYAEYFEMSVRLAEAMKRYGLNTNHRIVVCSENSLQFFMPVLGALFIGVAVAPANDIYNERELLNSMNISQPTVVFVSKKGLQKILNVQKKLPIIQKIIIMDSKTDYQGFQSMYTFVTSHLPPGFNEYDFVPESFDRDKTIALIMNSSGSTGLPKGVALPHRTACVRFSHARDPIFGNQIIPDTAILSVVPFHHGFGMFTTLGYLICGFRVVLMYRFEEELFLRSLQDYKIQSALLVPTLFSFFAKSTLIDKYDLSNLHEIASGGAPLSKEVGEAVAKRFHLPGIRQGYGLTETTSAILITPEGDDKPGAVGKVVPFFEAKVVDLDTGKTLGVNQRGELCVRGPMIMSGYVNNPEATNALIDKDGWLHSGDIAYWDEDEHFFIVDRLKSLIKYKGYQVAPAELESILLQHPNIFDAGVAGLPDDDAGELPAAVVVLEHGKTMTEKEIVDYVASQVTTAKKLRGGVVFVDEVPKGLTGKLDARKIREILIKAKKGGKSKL
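Purified P. pyralis luciferase, 10 nM final, with Km-level 10 uM D-luciferin and 10 uM ATP in 50 mM Tris acetate pH 7.5, 10 mM Mg acetate, 0.01% Tween-20, 0.05% BSA; 6-point qHTS titration about 60 µM downward; luminescence read.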
SMN2 splice enh: qHTS Assay for Enhancers of SMN2 Splice Variant Expression; HEK293 SMN2-luciferase splicing reporter, luminescence, 30-36 h; Potency, µM (highest dose often 46.1 µM), actives largely listed as activators; 2.8% of 210,000 active; AID 1458, 2008; note: nearly all actives have a fitted effect of over 55% in size
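HEK293 cells carry an SMN2 minigene-luciferase reporter in which exon 7 inclusion puts luciferase in frame. Cells were seeded at 2000 cells/well, attached for 10-12 hours, then exposed to compounds for 30-36 hours at 37C before ONE-Glo luminescence.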
uPA surface inh: qHTS for Inhibitors of Cell Surface uPA Generation | cell surface uPA generation assay, qHTS | Potency, µM (doses to about 38.3 µM), usual class: inhibitors | 0.31% of 330,000 active; active = well fitted inhibition curve with a large enough effect; inconclusive = small, poorly fitted or top-dose-only effect; inactive = no such curve, though single readings can be large or run the other way; tested in mouse RAW 264.7 cells; note: nearly all actives have a fitted effect of over 55% in size
ELG1 genotox: qHTS screen for small molecules that induce genotoxicity in human embryonic kidney (HEK293T) cells expressing luciferase-tagged ELG1 | HEK293T ELG1-luciferase reporter, luminescence, 16 h | Potency, µM (top dose mostly 46 µM), hits mostly activators | 1.3% of 330,000 active | AID 504466, 2011; note: nearly all actives have a fitted effect of over 60% in size
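HEK293T cells expressing luciferase-tagged ELG1 were treated with compound or DMSO for 16 hr at 37°C. Luciferase activity was then read after 30 min with ONE-Glo at room temperature; rising signal flags genetic stress.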
NPC1 prom act: qHTS Assay for NPC1 Promoter Activators. Huh7 NPC1 promoter luciferase reporter, 24 h. Potency, µM (doses to about 9.22 µM), hits mostly activators. 2.4% of 320,000 active. AID 485313, 2010; note: nearly all actives have a fitted effect of over 60% in size
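In 1536-well qHTS, Huh7 cells harboring an NPC1 promoter–luciferase construct received compound for 24 h; activation was quantified by luminescence following luciferase reagent addition.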
Hits are given with their value; - = inactive; ? = inconclusive; . = no result given. Unless noted, calls come from the whole dose curve; as a rule, active = well fitted curve in the direction sought with a large enough effect; inconclusive = small, poorly fitted or top-dose-only effect, or another doubt; inactive = no such curve, though single readings can be large; an effect the other way counts as inactive or inconclusive.

SMILES	Rab9 prom act	FLuc modulator	SMN2 splice enh	uPA surface inh	ELG1 genotox	NPC1 prom act
Cc1ccc(C2=N/C(=C\N(C)C)C(=O)O2)cc1	?	15µM	-	.	15µM	?
CC(O)COC(C)(C)C (configuration not stated)	.	.	-	.	.	.
CCN(CC)c1ccc(/C=c2\sc3nnc(-c4ccccc4Cl)n3c2=O)cc1	-	-	-	-	-	-
Cc1ccc(S(=O)(=O)N(C)c2ccccc2C(=O)Nc2ccc3c(c2)OCCO3)cc1	-	-	.	-	-	-
O=S(=O)(c1cccc(Cl)c1)N1CCCC1	-	-	-	.	-	-
O=C(Nc1cc(Cl)ccc1O)c1cc(-c2ccco2)on1	-	?	.	-	21µM	-
O=C(O)c1ccc(N/N=C/c2cc3cc4c(cc3nc2Cl)OCCO4)cc1	0.1µM	0.0239µM	.	0.891µM	1.16µM	0.282µM
Cc1ccc(/C=N/OC(=O)c2nn(C)cc2Cl)cc1	-	1.3µM	-	-	-	-
Cc1ccc(-n2cc(CNC(C)c3cnn(C)c3C)c(-c3ccc(F)cc3)n2)cc1 (configuration not stated)	-	15µM	.	?	-	-
Cc1ccc(NC(=S)c2nc3ccccc3[nH]2)cc1	0.63µM	0.67µM	28µM	-	?	4µM
CCN(CC)c1ccc2cc(-c3nc(-c4ccccc4)no3)c(=O)oc2c1	.	6µM	.	.	.	.
Cc1cc(NC(=O)NC(=O)c2ccc(F)cc2F)n[nH]1	0.56µM	7.6µM	11µM	-	?	0.5µM
Cc1ccc2nc(NC(=O)CN3C(=O)NC4(CCCCC4)C3=O)sc2c1	-	5.4µM	.	-	-	-
c1ccc(-n2ncc3c(N4CCC5(CC4)OCCO5)ncnc32)cc1	?	13.5µM	12.6µM	-	4.11µM	2.51µM
Cc1ccc(-c2nc3scc(CCNS(=O)(=O)c4c(C)noc4C)n3n2)cc1	.	-	.	.	.	.
Cc1ccc(N(CC(=O)Nc2cccc(Cl)c2C)S(=O)(=O)c2c(C)noc2C)cc1	.	-	-	.	.	.
COc1ccc(-c2noc(-c3ccoc3C)n2)cc1OC	-	-	.	?	-	-
Cc1ccc(-c2cc(C(=O)NC3CCCC3)no2)cc1	2µM	2.1µM	.	-	?	0.56µM
O=C1NN(c2ccccc2)C(=O)/C1=C/c1ccc(-c2ccc(Cl)c(C(=O)O)c2)o1	-	?	-	-	-	-
Cc1ccc(C(=O)N/N=C2\CCCc3ccccc32)c(C)c1	?	6µM	13µM	?	-	2.8µM
O=C(/C=C/c1cn(-c2ccccc2)nc1-c1cccnc1)c1ccco1	-	9.5µM	-	-	-	-
COc1ccc2cc(C3=CCCCC3)ncc2c1	?	0.85µM	.	?	?	2µM
Cc1cccc2sc(NC(=O)c3ccc(OCC4CCCO4)cc3)nc12 (configuration not stated)	-	11µM	-	-	-	-
O=C(CSc1ccc(Cl)cc1)Nc1ccc(NC(=O)c2ccco2)cc1	-	-	?	-	-	-
O=C(Oc1ccc(-c2ccccc2)cc1)c1ccco1	.	.	.	-	.	.
SMILES	Rab9 prom act	FLuc modulator	SMN2 splice enh	uPA surface inh	ELG1 genotox	NPC1 prom act
CCCSc1ncnc2c1c(-c1ccccc1)cn2-c1ccccc1OC	.	-	-	.	.	.
Cc1nc2sc(C(=O)OC(C)C)c(N)c2c(C)c1C	4.47µM	-	-	-	-	-
COc1ccc2oc(=O)cc(CN3CCN(C(=O)c4ccccc4Br)CC3)c2c1	.	-	-	.	.	.
Cc1ccccc1CNC(=O)c1ccccc1NC(=O)c1nsc2ccccc12	.	-	.	.	.	.
CC(C)(C)CN1CCN(CC#Cc2ccccc2)CC1CCO (configuration not stated)	-	-	.	-	-	-
Cc1c(CC(=O)NCc2ccccc2)c(=O)oc2c(C)c(O)ccc12	.	-	-	.	.	.
Cc1nc(N)nc(N/N=C/c2ccccc2)n1	-	-	.	-	-	-
